From PubChem BioAssay
Several values for one entry are separate records, joined by “and”; a condition that tells them apart may be missing. Equal values may be shown once. Activity calls are given as the source filed them.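 How the source made its calls, unless noted: active means compounds whose cell count with miR-34 switched on is under 0.7 times the count with it off; inactive means the rest.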

Columns and labels:
[1] = viability loss with induced miR-34 in A549 – imaging, A549 dox-inducible miR-34, nuclei and caspase counts, primary screen (AID 1347080); conditions: A549 miR-34 inducible, Hoechst nuclei count, 48 h
[2] = MELAS cybrid and Rieske KO viability enhancers – cell-based, MELAS cybrids, Rieske KO mouse fibroblasts, CellTiter-Glo, primary screen (AID 1508586;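 active means mean z-score across replicates of 1.96 or higher in either the MELAS or the Rieske mutant cell line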;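 further: z relative to plate mean and SD of compound and empty wells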); conditions: low glucose
[3] = target: NAD(+) hydrolase SARM1 (Homo sapiens) (UniProt Q6SZW1); assay: blocking NAD cleavage by SARM1 SAM-TIR – cell lysate, NAD-Glo luminescence (AID 1508614;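 active means compound whose remaining NAD level is above about 45 nM, limit read from the data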); conditions: SAM-TIR HEK293T lysate NADase, at 1 µM, stronger effect = higher value
NAD(+) hydrolase SARM1 (Homo sapiens), sequence (Q6SZW1 whole entry, looked up, the tested form may be a part): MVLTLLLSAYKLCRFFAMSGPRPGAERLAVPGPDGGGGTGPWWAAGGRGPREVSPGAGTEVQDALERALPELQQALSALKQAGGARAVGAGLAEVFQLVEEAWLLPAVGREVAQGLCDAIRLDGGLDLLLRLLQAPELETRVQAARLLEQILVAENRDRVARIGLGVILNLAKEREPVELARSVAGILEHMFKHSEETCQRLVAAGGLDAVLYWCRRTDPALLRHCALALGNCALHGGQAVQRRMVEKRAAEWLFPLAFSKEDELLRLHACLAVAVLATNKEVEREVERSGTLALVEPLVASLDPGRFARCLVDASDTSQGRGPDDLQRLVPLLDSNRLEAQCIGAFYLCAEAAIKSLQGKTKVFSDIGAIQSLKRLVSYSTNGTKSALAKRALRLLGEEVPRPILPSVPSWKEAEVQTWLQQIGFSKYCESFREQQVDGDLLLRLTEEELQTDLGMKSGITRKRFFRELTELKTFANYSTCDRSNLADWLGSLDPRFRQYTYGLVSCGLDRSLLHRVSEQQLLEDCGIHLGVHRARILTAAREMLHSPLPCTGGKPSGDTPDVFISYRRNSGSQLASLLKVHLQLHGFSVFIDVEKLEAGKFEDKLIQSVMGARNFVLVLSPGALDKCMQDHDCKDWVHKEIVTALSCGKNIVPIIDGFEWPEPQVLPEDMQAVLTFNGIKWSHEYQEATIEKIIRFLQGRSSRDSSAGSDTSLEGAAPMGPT

[4] = target: Mitogen-activated protein kinase 7 (Homo sapiens) (UniProt Q13164); assay: Gal4-ERK5 driven luciferase induction – cell-based, HTS, primary screen (AID 1508626;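 active means luciferase signal above three times the same-plate solvent-only control wells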;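 further: luciferase driven by Gal4-ERK5 fusion binding five Gal4 sites before minimal TATA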); conditions: HeLa Gal4-ERK5 transactivation, 18 h, at 5 µM, stronger effect = higher value
Mitogen-activated protein kinase 7 (Homo sapiens), sequence (Q13164 whole entry, looked up, the tested form may be a part): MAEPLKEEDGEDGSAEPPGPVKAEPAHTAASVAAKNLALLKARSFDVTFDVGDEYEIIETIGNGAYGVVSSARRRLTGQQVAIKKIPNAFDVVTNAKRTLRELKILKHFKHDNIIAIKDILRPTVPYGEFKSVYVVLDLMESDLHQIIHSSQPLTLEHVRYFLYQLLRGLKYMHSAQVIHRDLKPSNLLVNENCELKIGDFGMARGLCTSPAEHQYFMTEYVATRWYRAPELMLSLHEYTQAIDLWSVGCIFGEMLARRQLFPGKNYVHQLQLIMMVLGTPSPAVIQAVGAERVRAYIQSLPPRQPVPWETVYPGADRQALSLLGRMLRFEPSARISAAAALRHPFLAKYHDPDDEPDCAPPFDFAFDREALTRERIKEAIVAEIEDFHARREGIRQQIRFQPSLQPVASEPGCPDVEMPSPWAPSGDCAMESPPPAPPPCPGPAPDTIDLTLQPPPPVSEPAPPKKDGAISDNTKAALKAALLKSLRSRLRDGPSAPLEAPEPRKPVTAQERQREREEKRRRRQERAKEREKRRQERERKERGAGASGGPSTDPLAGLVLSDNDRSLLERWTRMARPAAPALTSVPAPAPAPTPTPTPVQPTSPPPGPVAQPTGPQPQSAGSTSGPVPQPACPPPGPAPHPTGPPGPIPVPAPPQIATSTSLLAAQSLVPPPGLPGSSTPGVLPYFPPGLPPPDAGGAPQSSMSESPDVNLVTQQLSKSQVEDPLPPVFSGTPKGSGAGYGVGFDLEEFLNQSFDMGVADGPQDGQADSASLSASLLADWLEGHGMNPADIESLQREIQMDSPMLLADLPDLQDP

[5] = stronger effect = lower value, cell number ratio, induced over uninduced
[6] = measured here: relative caspase fold change +Dox/-Dox
[7] = measured here: total cells with miR-34 induction, stronger effect = lower value
[8] = measured here: total cells without miR-34 induction
[9] = MELAS cybrid survival, CellTiter-Glo 48 h, stronger effect = higher value
[10] = Rieske KO mouse fibroblast survival, CellTiter-Glo 72 h

Structure (SMILES) | fold change [1, 5] | fold change [1, 6] | cell count [1, 7] | cell count [1, 8] | z-score [2, 9] | z-score [2, 10] | remaining NAD [3] | luciferase signal [4]
Nc1ccc(S(=O)(=O)Nc2ccc(Cl)nn2)cc1 | 0.789 (inactive) and 0.924 (inactive) | 1.6 and 3.43 | 7930 and 11400 | 10000 and 12300 | 0.0891 (inactive) | 0.0567 | 10 nM (inactive) | 168 AU (inactive)
Nc1ccc(S(=O)(=O)NC(=O)c2ccccc2)cc1 | 0.806 (inactive) and 0.919 (inactive) | 1.13 and 2.49 | 7780 and 10600 | 9660 and 11500 | -0.2 (inactive) | -0.379 | 10 nM (inactive) | 32 AU (inactive)
Nc1cc(-c2ccncc2)c[nH]c1=O | 0.97 (inactive) and 0.958 (inactive) | 0.721 and 1.08 | 9670 and 8610 | 9980 and 8980 | -0.926 (inactive) | -1.08 | 10 nM (inactive) | 104 AU (inactive)
CN1CCC(=C2c3ccccc3Sc3ccccc32)CC1 | 0.873 (inactive) | 1.16 | 7410 | 8480 | 0.363 (inactive) | 0.395 | 83 nM (active) | 64 AU (inactive)
CCCCC(CC)CN1CN(CC(CC)CCCC)CC(C)(N)C1 (stereo unspecified) | 0.838 (inactive) | 1.46 | 8130 | 9710 | -1.45 (inactive) | -0.231 | 10 nM (inactive) | 88 AU (inactive)
O=C(O)CCCC[C@@H]1SC[C@@H]2NC(=O)N[C@@H]21 | 0.845 (inactive) | 1.66 | 8760 | 10400 | -0.325 (inactive) | -0.214 | 10 nM (inactive) | 256 AU (inactive)
Nc1ccc(C(=O)NCC(=O)O)cc1 | 0.905 (inactive) and 0.867 (inactive) and 0.907 (inactive) | 1.12 and 0.765 and 3.35 | 9600 and 8480 and 12000 | 10600 and 9780 and 13300 | -0.372 (inactive) and 0.514 (inactive) | -0.0832 and -0.331 | 10 nM (inactive) | 20 AU (inactive)
Cc1cc(CC(=O)O)n(C)c1C(=O)c1ccc(Cl)cc1 | 0.925 (inactive) and 0.888 (inactive) | 1.12 and 2.44 | 9260 and 11200 | 10000 and 12600 | -0.685 (inactive) | -0.331 | 10 nM (inactive) | 96 AU (inactive)
Cc1ccc2c(Cl)cc(Cl)c(O)c2n1 | 0.915 (inactive) and 0.981 (inactive) | 0.745 and 0.409 | 9230 and 3330 | 10100 and 3390 | -0.257 (inactive) | -0.123 | 10 nM (inactive) | 32 AU (inactive)
Nc1nc2c(c(=O)[nH]1)N(C=O)C(CNc1ccc(C(=O)N[C@@H](CCC(=O)O)C(=O)O)cc1)CN2 (stereo partly specified) | 0.908 (inactive) and 0.841 (inactive) | 0.756 and 0.824 | 9140 and 10900 | 10100 and 12900 | -0.42 (inactive) | 0.152 | 10 nM (inactive) | 72 AU (inactive)
Nc1ccc(S(=O)(=O)Nc2nccs2)cc1 | 0.93 (inactive) and 0.957 (inactive) and 0.871 (inactive) | 1.04 and 0.824 and 4.44 | 8630 and 7440 and 10900 | 9270 and 7780 and 12500 | -0.000944 (inactive) and 0.344 (inactive) | -0.264 and 0.18 | 10 nM (inactive) | 84 AU (inactive)
O=C(O)c1ccccc1C(=O)Nc1ccc(S(=O)(=O)Nc2nccs2)cc1 | 0.914 (inactive) and 0.897 (inactive) | 1.08 and 2.76 | 8730 and 11300 | 9550 and 12600 | 0.52 (inactive) | 0.0843 | 10 nM (inactive) | 92 AU (inactive)
O=C(CCCCC(=O)Nc1c(I)cc(I)c(C(=O)O)c1I)Nc1c(I)cc(I)c(C(=O)O)c1I | 0.893 (inactive) | 1.51 | 9730 | 10900 | 0.645 (inactive) | -0.141 | 10 nM (inactive) | 44 AU (inactive)
Nc1ccc(S(=O)(=O)Nc2cnc3ccccc3n2)cc1 | 0.892 (inactive) and 0.874 (inactive) | 0.858 and 3.15 | 8790 and 11400 | 9850 and 13000 | 0.496 (inactive) | 0.547 | 10 nM (inactive) | 84 AU (inactive)
CCC(=O)c1c(O)cc(O)cc1O | 0.895 (inactive) | 0.888 | 7860 | 8770 | -0.229 (inactive) | -0.146 | 10 nM (inactive) | 60 AU (inactive)
Nc1nccs1 | 0.923 (inactive) | 0.616 | 7980 | 8650 | -0.119 (inactive) | -0.205 | 10 nM (inactive) | 40 AU (inactive)
CCCCCCCCNC(C)C(O)c1ccc(SC(C)C)cc1 (stereo unspecified) | 0.989 (inactive) and 0.828 (inactive) | 0.711 and 5.68 | 4220 and 5020 | 4270 and 6060 | -2.11 | 11.2 | 10 nM (inactive) | 60 AU (inactive)
